Records with an inconclusive call do not appear. Unmarked numbers belong to inactive results. Calls of active or inactive are those of the source. The call rests on the fitted dose curve; in most records, active means well fitted inhibition curve with a large enough effect; inconclusive means small, poorly fitted or top-dose-only effect; inactive means flat fitted curve, though single readings scatter.
On the % scale 0 is the no-effect control and ±100 the full control effect; potency means the concentration at half of the fitted maximal effect.

The experiment can be described thus: P-glycoprotein substrates identified in KB-8-5-11 adenocarcinoma cell line, qHTS therapeutic library screen (AID 1346987). Further: nearly all actives have a fitted effect of over 65% in size. Conditions: KB-8-5-11 (P-gp overexpressing) viability, CellTiter-Glo, 72 h; series mostly up to 44.5 µM; activity change, negative = cytotoxicity: at the top concentration. An outline of the steps:
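Luminescence from CellTiter-Glo, read 5 min after addition, quantified survival of KB-8-5-11 (P-gp-overexpressing) cells exposed to compounds for 72 h. AC50 was derived from concentration-response curves.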
A general note: qHTS replaces the single test concentration by a dilution series.
Regarding `CC(=O)O[C@@](C)(C(=O)/C=C/C(C)(C)O)[C@H]1[C@H](O)C[C@@]2(C)[C@@H]3CC=C4[C@@H](C=C(O)C(=O)C4(C)C)[C@]3(C)C(=O)C[C@]12C`, the Potency was 796 nM (active).

Turning to `CC1(C)CCCC2(C)C=C(C(=O)O)C(O)CC12` (stereo not drawn), the result was inactive.

On to `CN(C)CCn1cc(S(=O)(=O)c2cccc(F)c2)c2cccnc21`, for which the “activity change, negative = cytotoxicity” value was -17.9%.

As to `CC(C)CNCc1ccc(-c2ccccc2S(=O)(=O)N2CCCC2)cc1`, the “activity change, negative = cytotoxicity” value was -23%.

`C/C=C1\[C@H](OC2OC(COC3OC(CO)C(O)C(O)C3O)C(O)C(O)C2O)OC=C(C(=O)OC)[C@H]1CC(=O)OCCc1ccc(O)cc1` (stereo partly drawn): the “activity change, negative = cytotoxicity” value was 1.76% [at 17.3 µM].

For `CC1CCC2(OC1)OC1CC3C4CCC5C[C@@H](O[C@@H]6O[C@H](CO[C@@H]7OC[C@@H](O)[C@H](O)[C@H]7O)[C@H](O)[C@H](O)[C@H]6O)CC[C@]5(C)C4CC[C@]3(C)C1C2C` (stereo partly drawn), the “outcome” value is “inactive [at 17.3 µM]”.

Take `C[C@@H]1CC[C@]2(C(=O)O)CC[C@]3(C)C(=CCC4[C@@]5(C)C[C@@H](O)[C@H](O)[C@@](C)(CO)C5CC[C@]43C)C2[C@]1(C)O` (stereo partly drawn): the “activity change, negative = cytotoxicity” value was 0.128% [at 17.3 µM].

In the case of `CC1(C)CC2=C3C=CC4C5(C)CCC(O)C(C)(C)C5CCC4(C)C3(C)CCC2(C)C(O)C1` (stereo not drawn), the “activity change, negative = cytotoxicity” value is -3.24% [at 17.3 µM].

For the compound `C=C1CCC2C(C)(C(=O)OC)CCCC2(C)C1CCC(C)CC(=O)O` (stereo not drawn), the compound was called inactive.

As for `C=C[C@@](C)(O)CC/C=C(\C)C(=O)O[C@@H]1[C@@H]2O[C@]2(C)[C@H]2[C@H](O[C@@H]3O[C@H](CO)[C@@H](O)[C@H](O)[C@H]3O)OC=C[C@@]12O`, the “activity change, negative = cytotoxicity” value was 1.31% [at 17.3 µM].

For `C=C1CCC2C(C)(C)C(O)CCC2(C)C1CCC(C)CCOC(C)=O` (stereo not drawn), the “activity change, negative = cytotoxicity” value is -0.883%.

For the compound `CC(C)/C=C1\NC(=O)C(C(C)C)n2c1nc1c(c2=O)C=CC=CO1` (stereo not drawn), the “activity change, negative = cytotoxicity” value was -12.4%.

For `CCOC(=O)CCN(C(=O)c1ccc2c(c1)nc(CNc1ccc(C(=N)N)cc1)n2C)c1ccccn1`, the “activity change, negative = cytotoxicity” value was -12.1%.

Consider `N[C@H]1Cc2ccccc2N(O)C1=O`, for which the “activity change, negative = cytotoxicity” value is -9.03%.

Regarding `C[C@@H]1O[C@@H](O[C@@H]2[C@@H](O)[C@H](O[C@H]3[C@H](O[C@H]4CC[C@@]5(C)C(CC[C@]6(C)C5CC=C5[C@@H]7CC(C)(C)CC[C@]7(C(=O)O[C@@H]7O[C@H](CO)[C@@H](O)[C@H](O)[C@H]7O[C@@H]7O[C@@H](C)[C@H](O[C@@H]8O[C@@H](C)[C@H](O)[C@@H](O)[C@H]8O)[C@@H](O)[C@H]7O)CC[C@]56C)[C@@]4(C)CO)O[C@H](C(=O)O)[C@@H](O)[C@@H]3O)O[C@H](CO)[C@H]2O)[C@H](O)[C@H](O)[C@H]1O` (stereo partly drawn), the activity change, negative = cytotoxicity was 9.26% [at 9.29 µM].

In the case of `COc1ccc(C(=O)Nc2ncc(-c3ccc(C(=O)O)cc3)s2)cc1`, the Potency was 2910 nM (active).

Turning to `NC(=O)[C@H]1CCS[C@@H]2C[C@]3(CCCN3C(=O)Cc3ccc(NC(=O)COc4ccc(Cl)cc4Cl)cc3)C(=O)N12`, the Potency is 20600 nM (active).

Regarding `Clc1cc2c(NC3CCCC3)nnc(-c3ccncc3)c2cc1Cl`, the “activity change, negative = cytotoxicity” value is -18.6% [at 17.3 µM].

As for `COc1c2c(c(C)c3c1C(=O)OC3)OC1(C)CC(O)C34OC(OC)(CC(OC(C)=O)C3(C)C1C2)OC4(C)C` (stereo not drawn), the “activity change, negative = cytotoxicity” value is 7.36% [at 17.3 µM].

Consider `OCC1OC(Oc2cc(O)cc(/C=C/c3ccc(O)cc3)c2)C(O)C(O)C1O` (stereo not drawn), for which the “activity change, negative = cytotoxicity” value is 2.28%.

Regarding `Cc1cc(C(=O)N2Cc3cnn(C)c3Nc3ccccc32)ccc1CNC(=O)N1CCC[C@H]1C(=S)N1CCCN(C)CC1`, the “activity change, negative = cytotoxicity” value was 5.53%.

As for `COc1ccc(C(=O)n2c(C)c(Cc3cccc(O[C@@H](C)C(=O)O)c3)c3cc(OC(F)(F)F)ccc32)cc1`, the “activity change, negative = cytotoxicity” value was 2.45%.

`COc1cc(Br)c(Nc2nc(-c3c(C)nc4ncccn34)cs2)c(Br)c1`: the Potency is 2310 nM (active).

Turning to `C[C@@H]1CC[C@]2(C(=O)O[C@@H]3O[C@H](CO)[C@@H](O)[C@H](O)[C@H]3O)CC[C@]3(C)C(=CCC4[C@@]5(C)C[C@@H](O)[C@H](O)[C@](C)(C(=O)O)C5CC[C@]43C)[C@@H]2[C@]1(C)O` (stereo partly drawn), the “outcome” value was “inactive [at 17.3 µM]”.

Turning to `C=CC(=O)Nc1cccc(Nc2nc(Nc3ccc(N4CCN(C(C)=O)CC4)cc3OC)ncc2C(F)(F)F)c1`, the Potency is 20600 nM (active).

As for `C=C1CCC2C(C)(C(=O)O)CCCC2(C)C1CCC(C)CC(=O)O` (stereo not drawn), the “activity change, negative = cytotoxicity” value was -3.83%.

Take `CC(=O)OC12COC1CC(O)C1(C)C(=O)C(O)C3=C(C)C(OC(=O)C(O)C(NC(=O)OC(C)(C)C)c4ccccc4)CC(O)(C(OC(=O)c4ccccc4)C21)C3(C)C` (stereo not drawn): the Potency was 164 nM (active).

Consider `O=C(O)C(O[C@@H]1O[C@H](CO[C@@H]2O[C@H](CO)[C@@H](O)[C@H](O)[C@H]2O)[C@@H](O)[C@H](O)[C@H]1O)c1ccccc1` (stereo partly drawn), for which the “outcome” value is “inactive [at 17.3 µM]”.

As for `CN1CCN(C2CCC(n3cc(-c4ccc(Oc5ccccc5)cc4)c4c(N)ncnc43)CC2)CC1` (stereo not drawn), the Potency was 5800 nM (active).

Turning to `COc1ccc(N(C)c2nc(C)nc3ccccc23)cc1`, the Potency is 6.5 nM (active).

For `COc1cc2ncnc(Nc3ccc(O)cc3)c2cc1OC`, the outcome was inactive.

`CC[C@]1(O)CC2CN(CCc3c([nH]c4ccccc34)[C@@](C(=O)OC)(c3cc4c(cc3OC)N(C)[C@H]3[C@@](O)(C(=O)OC)[C@H](OC(C)=O)[C@]5(CC)C=CCN6CC[C@]43[C@@H]65)C2)C1` (stereo partly drawn): the Potency was 1030 nM (active).

On to `CC(C)(O)CC(CO)NC(=O)CC(O)CC(=O)Cc1ccccc1` (stereo not drawn), for which the compound was classed as inactive.

Turning to `CO[C@H]1/C=C\O[C@@]2(C)Oc3c(C)c(O)c4c(O)c(c5c(nc6cc(C)ccn65)c4c3C2=O)NC(=O)/C(C)=C\C=C/[C@H](C)[C@H](O)[C@@H](C)[C@@H](O)[C@@H](C)[C@H](OC(C)=O)[C@@H]1C`, the result was inactive.

For the compound `C=C1CCC2C(C)(COC(C)=O)CCCC2(C)C1CCC(C)CC(=O)O` (stereo not drawn), the “activity change, negative = cytotoxicity” value was 7.67%.

Turning to `CCNC(=O)C1OC(n2cnc3c(N)nc(NCCc4ccc(CCC(=O)O)cc4)nc32)C(O)C1O` (stereo not drawn), the “activity change, negative = cytotoxicity” value was -5.42%.

`CC(O)/C=C/C1OC(=O)CC1Nc1ccc(C(=O)O)cc1` (stereo not drawn): the compound was called inactive.

With `COc1ccc(C2(O)c3ccccc3NC(=O)C2O)cc1` (stereo not drawn), the result was inactive.

These data come from PubChem BioAssay (NCATS).
